Where “and” joins values, the source holds several entries; their conditions need not be identical. Identical values can stand only once. This is part of a sample that, as a whole, favours compounds with a hit. Of some 83,000 tested, about 20% had one in any assay.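 Step 1: grow cells in 96-well plates. Step 2: add test compound at a single concentration. Step 3: incubate 48 h. Step 4: record percent growth.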 Calls of active or inactive are those of the source. Rule for the calls: active = growth percent below 10; inactive = the rest.
Tests used:
Assay in all cases: NCI-60 one-dose screen, 48 h (100 = growth as untreated, 0 = no growth, -100 = all killed)
Conditions in all cases: 10 µM
[1] = tested on: MALME-3M melanoma
[2] = tested on: MDA-MB-231 breast
[3] = tested on: RXF 393 renal
[4] = tested on: M14 melanoma
[5] = tested on: SK-MEL-5 melanoma
[6] = tested on: LOX IMVI melanoma
[7] = tested on: SK-MEL-28 melanoma
[8] = tested on: SN12C renal
[9] = tested on: MOLT-4 leukemia
[10] = tested on: OVCAR-5 ovarian
[11] = tested on: OVCAR-4 ovarian
[12] = tested on: SK-OV-3 ovarian
[13] = tested on: IGROV1 ovarian
[14] = tested on: HS 578T breast
[15] = tested on: NCI/ADR-RES ovarian
[16] = tested on: T-47D breast
[17] = tested on: SW-620 colon
[18] = tested on: MCF7 breast
[19] = tested on: HCT-116 colon
[20] = tested on: KM12 colon

Row | SMILES | growth [1] | growth [2] | growth [3] | growth [4] | growth [5] | growth [6] | growth [7] | growth [8] | growth [9] | growth [10] | growth [11] | growth [12] | growth [13] | growth [14] | growth [15] | growth [16] | growth [17] | growth [18] | growth [19] | growth [20]
1 | C[C@@H]1CCC/C=C/[C@H]2C[C@@H](O)C[C@@H]2[C@@H](O)/C=C/C(=O)O1 | -7.08% (active) | -62.2% (active) | -8.61% (active) | 6.74% (active) | -92.8% (active) | -70% (active) | 18.3% (inactive) | 11.4% (inactive) | 1.42% (active) | 30.5% (inactive) | 22.1% (inactive) | 8.48% (active) | 5.5% (active) | 42% (inactive) | 9.17% (active) | 7.4% (active) | 10.3% (inactive) | 10.8% (inactive) | -1.47% (active) | 14.9% (inactive)
2 | C/C=C/CC(C)C(O)[C@H](NC(=O)[C@@H]1CCCN1C(=O)C(C)(C)NC(=O)CCCCCCCCC)C(=O)N[C@@](C)(CC)C(=O)N[C@@H](CCC(N)=O)C(=O)N[C@H](CCC(N)=O)C(=O)NC(C)(C)C(=O)N[C@@](C)(CC)C(=O)N[C@@H](CCC(N)=O)C(=O)N[C@H](CC(C)C)C(=O)N[C@H](CO)CC(C)C (stereo not given in full) | 93.8% (inactive) and -92.9% (active) | 106% (inactive) and -96.8% (active) | 129% (inactive) and -75.3% (active) | 100% (inactive) and -67.5% (active) | 99.9% (inactive) and -90.2% (active) | 101% (inactive) and -88.2% (active) | 104% (inactive) and -100% (active) | 101% (inactive) and -44.1% (active) | 101% (inactive) and -14.5% (active) | 106% (inactive) and -64.3% (active) | 106% (inactive) and 19.2% (inactive) | 111% (inactive) and -11.2% (active) | 106% (inactive) and -23.2% (active) | 109% (inactive) and -71.9% (active) | 106% (inactive) and -38.7% (active) | 95.9% (inactive) and -31.3% (active) | 99.1% (inactive) and 3.5% (active) | 96.1% (inactive) and -68.2% (active) | 102% (inactive) and 0.686% (active) | 108% (inactive) and -60.9% (active)
3 | C/C=C/CC(C)C(O)[C@H](NC(=O)[C@@H]1CCCN1C(=O)C(C)(C)NC(=O)CCCCCCCCC)C(=O)N[C@@](C)(CC)C(=O)N[C@@H](CCC(N)=O)C(=O)N[C@H](CCC(N)=O)C(=O)NC(C)(C)C(=O)NC(C)(C)C(=O)N[C@@H](CCC(N)=O)C(=O)N[C@H](CC(C)C)C(=O)N[C@H](CO)CC(C)C (stereo not given in full) | -65.1% (active) and -22% (active) | -32.1% (active) and 53.6% (inactive) | -61.8% (active) and 31.5% (inactive) | -43.6% (active) and 20.4% (inactive) | -54.6% (active) and 12.6% (inactive) | -57.3% (active) and 1.46% (active) | -92.6% (active) and -78.4% (active) | 18.6% (inactive) and 12.1% (inactive) | 18.8% (inactive) and 54.7% (inactive) | 2.04% (active) and 49.9% (inactive) | 81% (inactive) and 87.9% (inactive) | 37.6% (inactive) and 80.8% (inactive) | 34% (inactive) and 72.2% (inactive) | -51.7% (active) and -15.4% (active) | 19.7% (inactive) and 35.4% (inactive) | 28.6% (inactive) and 52% (inactive) | 38.1% (inactive) and 93% (inactive) | -2.63% (active) and 45.8% (inactive) | 33.5% (inactive) and 78.4% (inactive) | -32.5% (active) and 10.3% (inactive)

From PubChem BioAssay (NCI)
